High-throughput results: PubChem, Broad Institute
Rows were chosen to be rich in hits. Some 3% of all compounds tested hit in one or more screens of this group.
PfHsp90 yeast 2: growth inhibition of yeast expressing Plasmodium Hsp90; inhibition, % at 9.4 µM; S. cerevisiae expressing PfHsp90, BacTiter-Glo ATP, 48 h; yeast lacking PDR1 and PDR3 efflux regulators; hit rate 0.32% among 310,000;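 active = every replicate shows inhibition above about 80%, whatever the replicate mean, limit read from the data; inconclusive = mean inhibition reaches the set limit but some replicate falls short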;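 note: 0% = DMSO neutral controls and 100% = 20 µM radicicol positive controls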
Wnt bcat act: Wnt/beta-catenin pathway activation. Wnt/beta-catenin reporter cell assay, activator, plate reader. hit rate 1.2% among 300,000. activation, % at 9.35 µM; in the data active = activation above about 30%, passing the limit was not always enough; inconclusive = no clear call, values can overlap the other calls;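 note: 0% = neutral control wells and 100% = positive control wells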
MITF TRPM1 HTS: increases MITF-driven TRPM1 promoter luciferase signal; SK-MEL-5 TRPM1-promoter luciferase, 24 h; % of positive control, neutral wells = 0; activation, % at 12.5 µM; hit rate 0.75% among 300,000; AID 588334;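 active = mean activation of at least 80% with every replicate also reaching 80%; inconclusive = mean reaches 80% but some replicate falls short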;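 note: 0% = neutral control wells and 100% = parthenolide positive control wells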
Vif imaging: HIV Vif inhibition; HEK293T cells, Vif self-association by quenched fluorescence, imaging, 24 h; inhibition, % at 7.49 µM; hit rate 0.35% among 340,000; AID 602346; in the data active = inhibition above about 50%, passing the limit was not always enough; inconclusive = no clear call, values can overlap the other calls; inactive = below about 31%
esBAF inh: SWI/SNF esBAF complex inhibition. mouse ES cells, Bmi1-luciferase knock-in reporter, 24 h; 100% = twice the neutral-well signal. reporter increase, % at 12.5 µM. hit rate 2% among 350,000; in the data active = activation above about 40%; inconclusive = no clear call, values can overlap the other calls;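 note: 0% = median of the plate's neutral control wells and 100% = double that signal; a rise in the Bmi1 reporter signal indicates esBAF inhibition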
N-glyco inh: blocks N-linked glycosylation in D54 reporter cells; D54 ERlucT glycosylation luciferase reporter, 24 h; percent of 100 nM tunicamycin response; reporter increase, % at 12.5 µM; AID 588692; hit rate 0.23% among 360,000;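 active = mean luciferase reporter signal, scaled so untreated is 0 and the glycosylation-blocking control 100, at or above a set limit in every replicate; inconclusive = mean reaches the limit but not every replicate does; inactive = mean below the limit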;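 note: luciferase carries N-glycosylation sites so blocking glycosylation raises the light; 0% = median of neutral control wells and 100% = median of 100 nM tunicamycin wells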
An asterisk follows results filed as active; ? = inconclusive; · = no result given.

SMILES | PfHsp90 yeast 2 | Wnt bcat act | MITF TRPM1 HTS | Vif imaging | esBAF inh | N-glyco inh
NC(CCc1ccccc1)c1csc(Nc2ccc(C(=O)c3ccccc3)cc2)n1 (stereo not drawn) | · | -5 | · | 57* | -5 | -4
CN(CC(=O)Nc1cccc(F)c1)C(=O)c1sc2ccccc2c1Cl | -8 | -5 | 16 | 14 | 62* | 1
COc1ccc(-c2c(C#Cc3ccsc3)c3ccccc3n2C)cc1 | -16 | 12 | 4 | -2 | 45* | -5
O=C(NCCC1=CCCCC1)c1cc(COc2c(F)cccc2F)on1 | -44 | 1 | 16 | -5 | 14 | -1
Cc1nc2c3cnn(-c4ccc(C)c(C)c4)c3ncn2n1 | -16 | · | 87* | 6 | · | -2
C=CCn1c(O)c(C2=c3ccccc3=NC2=O)s/c1=N/c1nccs1 | -10 | -4 | · | 88* | -1 | 0
COc1ccc(/C(N)=N/OC(=O)c2cccs2)cc1OC | 24 | 8 | 84* | -4 | · | 5
Cc1ccc(-n2c(SCC(=O)Nc3cc(C)on3)nc3ccccc3c2=O)cc1 | · | · | 8 | 12 | 1 | -2
CC(=O)c1cccc(OCC(=O)Nc2cc(Cl)ccc2-n2cncn2)c1 | 6 | 0 | 84* | 2 | · | 2
CCCCN1CCc2c([nH]c3c(C)cccc23)C1=O | 46 | 27 | 92* | 1 | · | 0
N#CCC(=O)Nc1ccc(C(=O)NNC(=S)NC2CCCCC2)cc1 | · | -4 | · | 124* | -8 | 1
CCOC(=O)CSc1nc2cc(OCC)ccc2cc1C#N | -20 | · | · | 11 | 62* | -1
O=C(NCCc1c[nH]c2ccccc12)c1[nH]c(C(F)(F)F)nc1-c1ccccc1 | · | 0 | · | -1 | -1 | -1
CCOC(=O)C1(Cc2ccccc2Cl)CCN(C(=O)c2cnccn2)CC1 | 14 | 12 | 79 | -2 | 67* | -1
COC(=O)Cn1c(CN2CCN(c3ccccc3F)CC2)nc2c1c(=O)n(C)c(=O)n2C | -2 | -3 | · | -9 | -4 | 1
COC(=O)C1=C(C)N(Cc2ccc(C(F)(F)F)cc2)C(=NCc2cc(OC)c(OC)c(OC)c2)NC1c1cccc(Cl)c1 (stereo not drawn) | · | -4 | · | · | · | ·
CCOC(=O)C1(Cc2ccccc2C)CCCN(C(=O)COC)C1 (stereo not drawn) | -10 | 25 | · | 16 | 17 | 3
Cc1ccccc1C1CC(=O)Oc2cc(O)ccc21 (stereo not drawn) | -8 | · | 9 | 63* | 1 | 1
COc1cccc2sc3ccc(C#CC4(O)CCCCC4)cc3c(=O)c12 | -4 | 20 | 107* | -5 | 23 | -1
Cc1ccc(CNCc2ccc3c(c2)OCO3)cc1 | -4 | -1 | · | 27 | -3 | -1
COc1ccc(CN2CCCC(C(=O)Nc3cccc(-n4cccn4)c3)C2)c(F)c1 (stereo not drawn) | -1 | -1 | -13 | -8 | · | -1
CCOc1ccccc1N1Cc2cc(C)c(C)cc2C1 | -38 | 4 | · | -4 | 46* | -1
Cc1cccc(NC(=O)CCNC(=O)c2ccc(Br)cc2)c1 | -116 | 11 | 64 | 3 | 54* | 5
CCOc1ccc(/C=N/N(C)c2ccccc2)cc1OC | -23 | · | 109* | · | 86* | -1
S=c1[nH]nc(-c2ccncc2)n1/N=C/C=C/c1ccccc1 | -18 | 6 | · | -1 | · | -5
SMILES | PfHsp90 yeast 2 | Wnt bcat act | MITF TRPM1 HTS | Vif imaging | esBAF inh | N-glyco inh
Cc1nc2nc(N)nc(OCc3ccccc3)c2nc1C | · | 50* | · | -3 | · | -2
Cc1csc(Nc2ccc(Cl)cc2)n1 | -11 | 11 | 78 | -3 | 76* | 0
CCOC(=O)c1cnc(SCC(=O)c2ccccc2)nc1N | -14 | · | 97* | -4 | 16 | -7
O=C(Nc1ccc(F)cc1)Nc1ccc2c(c1)CCC2 | 0 | ? | ? | · | · | ·
Cc1cc(NC(=O)CSc2nc(C(C)C)nc3sc(C)c(C)c23)no1 | -5 | -6 | -14 | 9 | 0 | 2
COc1ccccc1NC(=O)N1CCN(C(=O)c2ccco2)CC1 | -6 | 2 | 5 | -4 | -3 | 1
COc1cccc(-c2ccc3n(c2=O)C[C@@H]2[C@@H](CO)[C@H](C(=O)N(C)C)[C@H]3N2C(=O)c2cnccn2)c1 | · | · | · | · | 0 | ·
O=C(Nc1ccc(Br)cc1F)c1ccncc1 | -7 | · | 18 | 6 | 22 | 1
O=C(CCS(=O)(=O)c1ccccc1)NCCS(=O)(=O)c1ccccc1 | 11 | 0 | -11 | 3 | · | 3
CCCC(=O)Nc1nnc(-c2ccco2)s1 | -14 | 3 | 63 | -20 | 22 | 7
Cc1ccc(C)c(OCc2nc(-c3cccnc3)no2)c1 | 15 | · | 35 | · | 16 | 0
CCOc1ccc(NC(=O)CN(C)C(=O)CCC2CCCCC2)cc1OCC | -2 | -3 | -8 | -2 | 2 | 1
Cc1c(C(=O)NCc2ccco2)sc2nc(-c3ccccc3)cn12 | 2 | 19 | · | -7 | 48* | 2
N=C1C(c2nc3ccccc3s2)=C(O)CN1Cc1ccccc1 | 15 | · | 30 | 24 | 48* | 4
CC(NC(=O)Cc1ccc(Br)cc1)c1ccccc1 (stereo not drawn) | 7 | 2 | 4 | 0 | 2 | 1
Cc1[nH]c(N=Nc2ccccc2)nc1N=Nc1ccccc1 | 104* | 0 | -18 | -14 | · | -2
CCCOc1ccc(/C=N/Nc2ccccn2)cc1OC | -6 | 5 | 91* | -2 | 29 | 9
C[C@H](CO)N1C[C@H](C)[C@@H](CN(C)Cc2cccnc2)Oc2cc(-c3ccncc3)ccc2S1(=O)=O | · | · | · | · | -2 | ·
S=C(c1ccc(-c2ccccc2Cl)o1)N1CCCCC1 | -10 | · | 67 | -5 | · | -6
Cn1nc(CC(=O)N2CCN(c3ccccc3)CC2)c2ccccc2c1=O | -30 | 4 | · | -3 | 16 | 0
O=c1c2ccccc2nc2sc(Nc3cccc(Cl)c3)nn12 | · | 22 | 37 | -3 | 46* | 0
C=CCNc1nc(Nc2ccccc2F)nc(OCC)n1 | 1 | 18 | 45 | -21 | 85* | 0
O=C(c1ccc2ncsc2c1)N1CCN(c2cccc(C(F)(F)F)c2)CC1 | -11 | 1 | 1 | -11 | 46* | 24
COc1ccc(Cc2c(-c3ccccc3)nc3ccc(C)cn23)c(C)c1 | · | 7 | · | · | · | ·
N/C(=N\OC(=O)c1ccc(Cl)cc1Cl)c1ccncc1 | -17 | 35* | · | 7 | · | -8
O=C(/C(=C(\O)c1ccccc1)c1nc2ccccc2[nH]1)c1ccccc1 | -4 | 1 | 24 | -12 | -1 | 0
CC(C)(C)C1CCc2c(sc3c2C(=O)NC(c2ccco2)N3)C1 (stereo not drawn) | -9 | 1 | 95* | · | 23 | -2
